In PubChem BioAssay (EPA / NIEHS):
Records with an inconclusive call do not appear. Activity calls are given as the source filed them. How the source made its calls, unless noted: active means hit-call score of the fitted dose curve at least 0.9, where 1 is the maximum; inactive means score below 0.9.

Each molecule was assayed against Steroid hormone receptor ERR1 (Homo sapiens) (UniProt P11474) (assay: ATG_ERRa_TRANS: Attagene TRANS-FACTORIAL HepG2 Assay for human Estrogen-Related Receptor alpha (ERRa) (AID 2282971; active means hit-call score of the fitted dose curve at least 0.9, where 1 is the maximum)). Conditions: HepG2 Attagene TRANS reporter, ERRa transactivation.
Steroid hormone receptor ERR1 (Homo sapiens), sequence (P11474 whole entry, looked up, the tested form may be a part): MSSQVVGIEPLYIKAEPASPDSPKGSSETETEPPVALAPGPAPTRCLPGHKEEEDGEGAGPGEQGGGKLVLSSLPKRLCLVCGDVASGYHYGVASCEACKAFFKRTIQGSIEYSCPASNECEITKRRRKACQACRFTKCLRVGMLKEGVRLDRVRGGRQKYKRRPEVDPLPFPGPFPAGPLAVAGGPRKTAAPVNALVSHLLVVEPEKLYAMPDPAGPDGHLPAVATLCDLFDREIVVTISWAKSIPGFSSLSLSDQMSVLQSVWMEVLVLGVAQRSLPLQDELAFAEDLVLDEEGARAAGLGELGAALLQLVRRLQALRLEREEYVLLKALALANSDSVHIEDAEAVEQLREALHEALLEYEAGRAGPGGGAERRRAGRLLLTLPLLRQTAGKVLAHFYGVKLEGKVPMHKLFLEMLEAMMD
Outline: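 HepG2 cells were transiently transfected with multiple GAL4-UAS reporter units, then dosed with compound for 24 h. Total RNA was reverse-transcribed, reporter cDNA PCR-amplified and fluorescently labelled, and fragments resolved by capillary electrophoresis; induction was compared with DMSO.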
`O=C=Nc1cccc2c(N=C=O)cccc12` was tested, and the outcome was “inactive”. `O=C(O)CCC(F)(F)C(F)(F)C(F)(F)F` was tested, and the outcome was “inactive”. `Cc1ccc(O)cn1` was tested, and the outcome was “inactive”. `C[C@]12CC[C@H]3C(=CCc4cc(O)ccc43)[C@@H]1CCC2=O` was tested, and the outcome was “inactive”. For `Cc1cc(=O)[nH]c(C(C)C)n1`, the outcome was “inactive”. With `N#CCCOCCC#N` the outcome was “inactive”. For `Cc1ccc([N+](=O)[O-])c(C)c1`, the outcome was “inactive”. With `CC1=CCC(=O)O1` the outcome was “inactive”. `O=S(=O)(OCC(F)(F)F)C(F)(F)C(F)(F)C(F)(F)C(F)(F)F` was tested, and the outcome was “inactive”. With `OCCCCl` the outcome was “inactive”.

Each molecule was assayed against X-box-binding protein 1 (Homo sapiens) (UniProt P17861) (assay: ATG_Xbp1_CIS: Attagene CIS-FACTORIAL HepG2 Assay for human X-box Binding Protein 1 (XBP1) (AID 2282972)). Conditions: HepG2 XBP1 cis-element reporter, Attagene multiplex; actives raise or lower the signal.
X-box-binding protein 1 (Homo sapiens), sequence (P17861 whole entry, looked up): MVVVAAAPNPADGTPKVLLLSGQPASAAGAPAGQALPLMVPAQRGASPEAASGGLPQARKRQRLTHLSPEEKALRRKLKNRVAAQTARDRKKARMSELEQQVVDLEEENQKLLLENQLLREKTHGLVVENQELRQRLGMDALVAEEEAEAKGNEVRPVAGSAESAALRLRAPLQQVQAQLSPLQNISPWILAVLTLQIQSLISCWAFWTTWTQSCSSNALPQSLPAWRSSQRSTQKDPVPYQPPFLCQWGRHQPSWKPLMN
Outline: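 Reporter transcripts were quantified by RT-PCR with fluorescent primer extension and capillary electrophoresis after 24 h chemical exposure. Cells: transiently transfected HepG2 carrying cis-regulated reporter constructs; data fitted bidirectionally relative to DMSO.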
With `CCn1c2ccccc2c2ccccc21` the outcome was “inactive”. `O=C(O)CCC(F)(F)C(F)(F)C(F)(F)F` was tested, and the outcome was “inactive”. In the case of `O=S(=O)(O)c1ccc(Cl)cc1`, the outcome is reported as “inactive”. `NS(=O)(=O)C(F)(F)C(F)(F)C(F)(F)C(F)(F)C(F)(F)C(F)(F)F` was tested, and the outcome was “inactive”. With `C=C(C)CCCC` the outcome was “inactive”. For `Cc1ccc(O)cn1`, the outcome was “inactive”. In the case of `CC1=CCC2C(=O)OC(=O)C2C1` (centres undefined), the outcome is reported as “inactive”. In the case of `C[C@]12CC[C@H]3C(=CCc4cc(O)ccc43)[C@@H]1CCC2=O`, the outcome is reported as “inactive”. For `CC(C)Nc1ccc(NC(C)C)c2c1C(=O)c1ccccc1C2=O`, the outcome was “inactive”. For `Cc1cc(=O)[nH]c(C(C)C)n1`, the outcome was “inactive”. With `N#CCCOCCC#N` the outcome was “inactive”. In the case of `O=C=NCc1cccc(CN=C=O)c1`, the outcome is reported as “inactive”. `CCCCCCCCn1sc(Cl)c(Cl)c1=O` was tested, and the outcome was “inactive”. `CC(C)(C)c1cc(CCC(=O)OCC(COC(=O)CCc2cc(C(C)(C)C)c(O)c(C(C)(C)C)c2)(COC(=O)CCc2cc(C(C)(C)C)c(O)c(C(C)(C)C)c2)COC(=O)CCc2cc(C(C)(C)C)c(O)c(C(C)(C)C)c2)cc(C(C)(C)C)c1O` was tested, and the outcome was “inactive”.
